Consider seven compounds from PubChem BioAssay (Tox21).

SMILES strings stand for the structures. Values joined by “and” are separate entries in the source; they are usually repeats but may differ in a detail not shown here. Equal values may be shown once. A number with no mark means an inactive call. Records with an inconclusive call do not appear. Active and inactive are the calls of the source. Unless noted, calls follow the shape of the dose curve; as a rule, active = well fitted curve in the direction sought with a large enough effect in the repeat runs; inconclusive = weak or mixed curves; inactive = no such curve, though single readings can be large; an effect the other way counts as inactive or inconclusive.

A short description of assay [1]: qHTS assay to identify small molecule agonists of the estrogen receptor alpha (ER-alpha) signaling pathway in the presence of an antagonist - cell viability counter screen (AID 1259386).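 Also: series mostly up to about 92 µM; cells exposed to compounds for 22 h at 37 °C before the viability read; nearly all actives have a fitted effect of over 30% in size.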 Summed up: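 VM7Luc4E2 cells (endogenous full-length ER-alpha, 4×ERE-luciferase) were held 5 days in phenol red-free medium with 10% charcoal-stripped FBS, plated, then given 10.0nM ICI-182,780 and compounds at 15 concentrations for 22hr at 37C; viability read by CellTiter-Fluor fluorescence.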
For orientation: qHTS replaces the single test concentration by a dilution series.

Assay [2] deals with Progesterone receptor (Homo sapiens) (UniProt P06401). Description: qHTS assay to identify small molecule agonists of the progesterone receptor (PR) signaling pathway (AID 1346784; calls by dose curve; also: nearly all actives have a fitted effect of over 30% in size). The gist of the method: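 PR-UAS-bla HEK 293T cells carrying a UAS-driven beta-lactamase reporter were seeded in medium with 2% charcoal-stripped FBS, preincubated 6 hr at 37C, then exposed to compounds in DMSO for 16 hr; agonism was read by LiveBLAzer B/G FRET fluorescence.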
Progesterone receptor (Homo sapiens), sequence (P06401 whole entry, looked up): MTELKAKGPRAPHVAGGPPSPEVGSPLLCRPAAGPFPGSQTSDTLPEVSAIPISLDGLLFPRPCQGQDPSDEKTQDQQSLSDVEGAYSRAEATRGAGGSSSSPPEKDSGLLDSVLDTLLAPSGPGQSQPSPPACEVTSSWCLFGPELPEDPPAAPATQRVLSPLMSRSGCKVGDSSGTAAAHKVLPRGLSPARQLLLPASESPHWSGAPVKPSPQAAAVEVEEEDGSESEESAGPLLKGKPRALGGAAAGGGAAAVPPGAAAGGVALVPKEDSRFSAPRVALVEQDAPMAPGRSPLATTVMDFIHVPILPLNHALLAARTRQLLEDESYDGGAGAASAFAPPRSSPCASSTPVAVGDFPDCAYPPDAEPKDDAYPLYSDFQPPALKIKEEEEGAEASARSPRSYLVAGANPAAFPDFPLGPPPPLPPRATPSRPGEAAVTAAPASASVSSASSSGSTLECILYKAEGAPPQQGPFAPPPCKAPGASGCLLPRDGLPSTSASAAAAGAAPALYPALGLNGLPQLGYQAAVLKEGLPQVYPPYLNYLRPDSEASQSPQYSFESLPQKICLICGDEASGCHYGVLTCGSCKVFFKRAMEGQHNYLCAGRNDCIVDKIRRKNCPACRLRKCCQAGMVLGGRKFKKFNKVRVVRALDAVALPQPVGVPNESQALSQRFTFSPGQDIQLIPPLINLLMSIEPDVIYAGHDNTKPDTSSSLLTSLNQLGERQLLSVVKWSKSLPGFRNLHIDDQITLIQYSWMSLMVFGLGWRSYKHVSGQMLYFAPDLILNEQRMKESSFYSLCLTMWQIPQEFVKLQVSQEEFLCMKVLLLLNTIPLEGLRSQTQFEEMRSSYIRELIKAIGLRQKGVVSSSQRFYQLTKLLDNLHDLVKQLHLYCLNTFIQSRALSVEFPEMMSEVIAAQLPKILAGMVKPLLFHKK

The target is the same in assay [3]. Description: qHTS assay to identify small molecule antagonists of the progesterone receptor (PR) signaling pathway (AID 1346795; active = well fitted inhibition curve with a large enough effect in the signal ratio in the repeat runs, not every such curve was filed as active; the % refers to the signal ratio). Summed up:
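PR-UAS-bla HEK293T cells carrying a UAS-driven beta-lactamase reporter were plated in medium with 2% charcoal-stripped FBS and rested 6 hr at 37C. Compounds were added with 1 nM R5020 (final) for 16 hr, then FRET substrate loaded 2 hr at room temperature.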

A short description of assay [4]: qHTS assay to identify small molecule antagonists of the progesterone receptor (PR) signaling pathway - cell viability counter screen (AID 1346798). Also: series mostly up to about 92 µM; nearly all actives have a fitted effect of over 50% in size. The gist of the method: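 PR-UAS-bla HEK293T cells in medium with 2% charcoal-stripped FBS were treated with compounds plus R5020 for 16 hr at 37C. Cell viability was then read by CellTiter-Glo luminescence after 30 min at room temperature in the same wells.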

The nature of assay [5]: qHTS assay to identify small molecule antagonists of the TGF-beta/Smad signaling pathway - cell viability counter screen (AID 1346824). Also: nearly all actives have a fitted effect of over 50% in size. The gist of the method: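 SBE-bla HEK 293T cells, incubated overnight, then compound plus 0.25 ng/mL TGF-beta1 (stock added) for 5 hr at 37 C. Viability was read in the same wells by CellTiter-Glo luminescence after 30 min at room temperature.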

Assay [6] is described as follows: qHTS assay to identify small molecule agonists of the TGF-beta/Smad signaling pathway - cell viability counter screen (AID 1346829). Also: top concentration of the series differs between compounds; nearly all actives have a fitted effect of over 45% in size. The gist of the method: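 Tox21 qHTS format: SBE-bla HEK 293T cells treated with DMSO-dissolved compounds for 5 hr; CellTiter-Glo luminescence after 30 min at room temperature.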
The nature of assay [7]: qHTS assay to identify small molecule agonists of the TGF-beta/Smad signaling pathway (AID 1346859; active = well fitted activation curve with a large enough effect in the signal ratio in the repeat runs, not every such curve was filed as active; the % refers to the signal ratio; also: series mostly up to about 77 µM). Summed up:
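HEK 293T cells stably carrying a beta-lactamase reporter driven by the Smad binding element were seeded overnight, exposed to DMSO-dissolved compounds for 5 hr at 37 C, 5% CO2, then loaded with FRET substrate for 2 hr at room temperature.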

In assay [8] the target is Thyrotropin-releasing hormone receptor (Homo sapiens) (UniProt P34981). Description: qHTS assay to identify small molecule antagonists of the thyrotropin-releasing hormone receptor (TRHR) signaling pathway (AID 1346877; active = well fitted inhibition curve with a large enough effect in the repeat runs, not every such curve was filed as active; also: series mostly up to about 51 µM). Summed up: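 TRHR-expressing HEK293 cells were seeded, cultured 18 h at 37 °C, then loaded with calcium dye for 2 h. Compounds were pre-incubated 5 min at room temperature before 1 nM TRH (final) was added, and kinetic fluorescence was recorded for 3 min.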
Thyrotropin-releasing hormone receptor (Homo sapiens), sequence (P34981 whole entry, looked up): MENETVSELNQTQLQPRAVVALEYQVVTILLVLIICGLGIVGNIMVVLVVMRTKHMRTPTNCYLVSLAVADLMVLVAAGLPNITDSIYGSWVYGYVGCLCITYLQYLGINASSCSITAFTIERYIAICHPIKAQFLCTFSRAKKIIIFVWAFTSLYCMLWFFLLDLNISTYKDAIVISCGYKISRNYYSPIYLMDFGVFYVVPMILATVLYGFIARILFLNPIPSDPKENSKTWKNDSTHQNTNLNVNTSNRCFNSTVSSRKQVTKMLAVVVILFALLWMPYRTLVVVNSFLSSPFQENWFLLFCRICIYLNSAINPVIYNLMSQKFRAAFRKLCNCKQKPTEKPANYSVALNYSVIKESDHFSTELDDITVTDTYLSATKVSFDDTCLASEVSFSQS

Assay [9] shares this target. The assay is described as follows: qHTS assay to identify small molecule agonists of the thyrotropin-releasing hormone receptor (TRHR) signaling pathway (AID 1346891; calls by dose curve; also: series mostly up to about 58 µM). The gist of the method: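 TRHR-expressing HEK293 cells were plated 18 h at 37 °C/5% CO2, loaded with calcium dye 2 h at 37 °C, then given compound in DMSO; fluorescence was read kinetically for 3 min at 1 s intervals.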

The nature of assay [10]: Human pregnane X receptor (PXR) small molecule agonists, qHTS cell viability counter screen (AID 1346977). Also: nearly all actives have a fitted effect of over 50% in size. Also: potency is read from the fitted curve at half-maximal effect. Summed up: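 PXR-Luc HepG2 cells in medium with 5% charcoal-stripped FBS were pre-incubated 5hr, then exposed to compounds for 24hr at 37C. Viability was read in the same wells by CellTiter-Fluor fluorescence, reagent added after 23hr with a 1hr incubation.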
The nature of assay [11]: Caspase-3/7 induction in HepG2 cells by small molecules, qHTS assay (AID 1346978). Also: nearly all actives have a fitted effect of over 15% in size. The gist of the method: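 Wild-type HepG2 cells, 2,000/well, settled 5 hr at 37 C and 5% CO2, then compound-treated for 17 hr; caspase-3/7 activity read by luminescent Caspase-Glo 3/7 after 30 min at room temperature.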
Assay [12] can be described thus: Caspase-3/7 induction in CHO-K1 cells by small molecules, qHTS cell viability counter screen (AID 1346979). Also: nearly all actives have a fitted effect of over 35% in size. Also: potency is read from the fitted curve at half-maximal effect. The gist of the method:
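Wild-type CHO-K1 cells were seeded at 1,500 per well, rested 5hr at 37 C, then exposed to compounds in DMSO. After 16hr, CellTiter-Fluor reagent was added and fluorescence read 1hr later as the viability measure.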

Assay [13] in a line: Caspase-3/7 induction in CHO-K1 cells by small molecules, qHTS assay (AID 1346980). Also: nearly all actives have a fitted effect of over 15% in size. The gist of the method: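 Wild-type CHO-K1 cells exposed to compounds for 17hr at 37 C, 5% CO2. Caspase-3/7 activity then measured by Caspase-Glo 3/7 luminescence after 30min at room temperature.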
The nature of assay [14]: Caspase-3/7 induction in HepG2 cells by small molecules, qHTS cell viability counter screen (AID 1346981). Also: nearly all actives have a fitted effect of over 30% in size. Also: potency is read from the fitted curve at half-maximal effect. As to activity change, negative = cytotoxicity: series mostly up to about 92 µM. The gist of the method: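 Wild-type HepG2 cells (2,000/well) were allowed to settle for 5 hr at 37 C, 5% CO2, then dosed with compounds in DMSO by pin transfer. After 16 hr at 37 C, CellTiter-Fluor was added and fluorescence read 1 hr later.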
Assay [15] has as its target Nuclear receptor subfamily 1 group I member 2 (Homo sapiens) (UniProt O75469). Description: Human pregnane X receptor (PXR) small molecule agonists, qHTS assay (AID 1346982). Also: nearly all actives have a fitted effect of over 35% in size. The gist of the method: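 PXR-Luc HepG2 cells (CYP3A4 promoter-driven luciferase) were seeded in medium with 5% charcoal-stripped FBS, left 5 hr at 37 C, then exposed to compounds in DMSO for 24 hr. Luminescence was read after ONE-Glo addition.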

Assay [16] deals with Acetylcholinesterase (Homo sapiens) (UniProt P22303). Description: Acetylcholinesterase (AChE) small molecule antagonists: colormetric cell-based qHTS assay (AID 1347395; calls by dose curve; also: nearly all actives have a fitted effect of over 30% in size; also: potency is read from the fitted curve at half-maximal effect). The gist of the method:
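SH-SY5Y cells, plated overnight at 37 C, were exposed to compounds for 30 min at 37 C and 5% CO2. Acetylthiocholine plus DTNB was then added, and thiocholine from endogenous AChE was quantified colorimetrically after 90 min at 37 C.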

Assay [17] in a line: qHTS assay to identify small molecule agonists of the progesterone receptor (PR) signaling pathway - cell viability counter screen (AID 1346799; calls by dose curve; also: nearly all actives have a fitted effect of over 45% in size). Summed up: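 PR-UAS-bla HEK293T cells, 3,000 per well in medium with 2% charcoal-stripped FBS, were preincubated 6 hr at 37C, then exposed to compounds for 16 hr; viability was read as CellTiter-Glo luminescence after 30 min at room temperature.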

In assay [18] the target is Nuclear receptor subfamily 1 group I member 2 (Homo sapiens) (UniProt O75469). The assay is described as follows: CYP3A4 induction through human pregnane X receptor (PXR) by small molecules, qHTS assay (AID 1346984). Also: nearly all actives have a fitted effect of over 40% in size. The gist of the method: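 DPX-2 cells (HepG2 co-transfected with PXR and CYP3A4 promoter-luciferase) treated with compounds 24 h at 37C; luciferin-IPA CYP3A4 substrate 3uM final added for 3 h, then One-Glo; luminescence read. qHTS format.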
Nuclear receptor subfamily 1 group I member 2 (Homo sapiens), sequence (O75469 whole entry, looked up): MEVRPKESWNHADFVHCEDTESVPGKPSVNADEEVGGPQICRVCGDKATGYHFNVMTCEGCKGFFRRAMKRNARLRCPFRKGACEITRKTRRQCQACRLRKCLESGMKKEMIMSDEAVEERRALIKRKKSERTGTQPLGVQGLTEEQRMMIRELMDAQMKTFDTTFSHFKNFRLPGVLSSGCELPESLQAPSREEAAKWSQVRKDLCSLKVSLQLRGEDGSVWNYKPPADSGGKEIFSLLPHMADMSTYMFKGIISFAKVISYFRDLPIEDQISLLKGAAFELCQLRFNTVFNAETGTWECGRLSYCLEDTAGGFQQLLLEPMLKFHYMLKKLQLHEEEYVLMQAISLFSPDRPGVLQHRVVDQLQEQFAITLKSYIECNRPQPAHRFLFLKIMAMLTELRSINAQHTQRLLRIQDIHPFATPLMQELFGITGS

Assay [19] shares this target. The assay is described as follows: Human pregnane X receptor (PXR) activation by small molecules, qHTS assay (AID 1346985). Also: nearly all actives have a fitted effect of over 40% in size. Summed up:
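DPX-2 cells (HepG2 co-transfected with a PXR response element and a CYP3A4-promoter luciferase construct) were seeded at 2,000 per well, rested 5 hr at 37C, then exposed to DMSO-dissolved compounds for 24 hr. Activation was read as luciferase luminescence.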
% is scaled to controls: 0 for no effect and ±100 for the full control effect.

Acetylcholinesterase (Homo sapiens), sequence (P22303 whole entry, looked up): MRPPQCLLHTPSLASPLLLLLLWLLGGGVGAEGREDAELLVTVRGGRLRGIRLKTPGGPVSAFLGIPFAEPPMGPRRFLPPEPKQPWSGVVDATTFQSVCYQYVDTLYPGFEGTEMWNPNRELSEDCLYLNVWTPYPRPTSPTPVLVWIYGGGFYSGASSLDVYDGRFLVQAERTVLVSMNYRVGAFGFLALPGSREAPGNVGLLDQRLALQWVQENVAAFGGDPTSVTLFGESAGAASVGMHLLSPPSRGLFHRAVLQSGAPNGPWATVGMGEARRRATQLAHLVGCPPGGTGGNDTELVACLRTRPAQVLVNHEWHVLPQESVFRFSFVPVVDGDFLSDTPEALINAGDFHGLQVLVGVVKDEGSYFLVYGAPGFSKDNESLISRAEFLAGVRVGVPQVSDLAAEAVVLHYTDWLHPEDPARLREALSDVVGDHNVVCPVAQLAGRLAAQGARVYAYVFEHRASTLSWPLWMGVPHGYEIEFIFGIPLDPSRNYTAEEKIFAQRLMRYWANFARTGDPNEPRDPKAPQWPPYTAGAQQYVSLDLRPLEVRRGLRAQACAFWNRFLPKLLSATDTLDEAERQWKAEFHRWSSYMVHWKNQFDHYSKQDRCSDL

As to `C[N+]1(CCF)[C@@H]2CC[C@H]1CC(OC(=O)C(O)(c1ccccc1)c1ccccc1)C2` (stereo not given in full), the Potency entry in assay [1], in assay [2], in assay [3], in assay [4], in assay [5] and in assay [6] was “inactive” each time. Also, the Potency entry in assay [8], in assay [10], in assay [11], in assay [12], in [13] and in assay [14] was “inactive” each time. The Potency entry in assay [15] and in assay [16] was “inactive” throughout. The compound was classed as inactive in assay [7] and in [9].

As to `CNC(=O)Oc1cccc(N=CN(C)C)c1`, the Potency entry in [1], in assay [2], in assay [3], in [4], in assay [5] and in assay [6] was “inactive” each time. In addition, the Potency entry in [8], in [10], in [11], in assay [13], in assay [14] and in assay [15] was “inactive” throughout. Moreover, the call in assay [7] and in assay [9] was inactive. For the same compound, the Potency in assay [16] was 3.99 µM (active).

For `CC(Cc1ccccc1)NCc1ccccc1Cl` (stereo not given), the Potency result in [1], in assay [2], in assay [3], in [4], in [17] and in assay [5] was “inactive” each time. For the same compound, the Potency entry in assay [6], in [8], in [10], in assay [11], in assay [12] and in [13] was “inactive” in each case. Moreover, the Potency entry in assay [14], in assay [19] and in assay [16] was “inactive” each time. The result in assay [9] and in assay [18] was inactive.

Regarding `CCCCNC(=O)OCC#CI`, the Potency result in assay [1], in assay [2], in assay [3], in [4], in assay [17] and in [5] was “inactive” in each case. The Potency entry in [6], in [8], in [11], in assay [13], in [15] and in assay [16] was “inactive” in each case. In addition, in assay [9], the result was inactive. The Potency was 35.5 µM (active) and 27.3 µM (active) in [10]; 30.5 µM (active) and 27.3 µM (active) in assay [12]; 48.3 µM (active) and 61.1 µM (active) in assay [14].

Take `CCOP(=S)(OCC)SCSc1cc(Cl)ccc1Cl`: the Potency entry in assay [1], in assay [2], in assay [3], in [17], in assay [5] and in assay [6] was “inactive” throughout. Also, the Potency entry in [8], in assay [10], in assay [11], in [12], in [13] and in assay [14] was “inactive” each time. The Potency entry in assay [15] and in assay [16] was “inactive” throughout. Besides, the outcome in assay [7] and in assay [9] was inactive.

For the compound `Clc1ccc2ccccc2c1`, the Potency result in [1], in [2], in [3], in assay [4], in assay [5] and in assay [6] was “inactive” in each case. Moreover, the Potency result in [8], in [10], in [11], in assay [12], in assay [13] and in [14] was “inactive” in each case. Further, the Potency result in assay [15] and in assay [16] was “inactive” in each case. Besides, the call in [7] and in [9] was inactive.

For the compound `Nc1c(Br)cc(Br)c2c1C(=O)c1ccccc1C2=O`, the activity change, negative = cytotoxicity was -8.67% [at 19 µM] in [1], -0.481% [at 18.9 µM] in [4], 9.34% [at 15.8 µM] in assay [6] and -8.94% [at 19 µM] in assay [14]. Moreover, the results for the activation in [2], in [9] and in assay [15] were 0.744% [at 19 µM], -0.213% [at 11.8 µM] and 3.29% [at 19 µM], respectively. Further, the activity change, negative = inhibition in assay [3] is 9.35% [at 18.9 µM]. In assay [5], the viability change, negative = cytotoxic was 4.07% [at 15.8 µM]. The figures for the activity, negative = inhibition in assay [8] and in assay [16] were -4.46% [at 10.5 µM] and 1.8% [at 23.6 µM], respectively. Moreover, the caspase activation in [11] was 0.187% [at 19 µM]. Further, the Potency in [12] is 14.5 µM (active). In addition, the caspase-3/7 activation in assay [13] is 3.36% [at 19 µM].
